The text below walks through data of the supplement of paper PMC3545927.

In the experiment the target is furin, P09958. The experiment can be described thus: furin cleavage Z-score vs untreated control; higher = more cleavage, active = 3.5 or more, inactive = 1 or less, 8 variable residues between constant flanks. The method in brief:
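The cleavage Z-score is the log read count relative to furin-free reactions, lowess-adjusted and scaled by median absolute deviation. Counts came from sequencing DNA released from bead-bound 8-mer peptide–cDNA fusions after digestion with purified furin for 7.5, 15 or 30 min.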

This is one part of the list. The hit rate among all sequences tested is not known here.
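Also: purified furin at 1:10 enzyme:substrate in 50 mM HEPES pH 7.5.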

Chain of furin, P09958 (P09958 whole entry, the tested form may be a part): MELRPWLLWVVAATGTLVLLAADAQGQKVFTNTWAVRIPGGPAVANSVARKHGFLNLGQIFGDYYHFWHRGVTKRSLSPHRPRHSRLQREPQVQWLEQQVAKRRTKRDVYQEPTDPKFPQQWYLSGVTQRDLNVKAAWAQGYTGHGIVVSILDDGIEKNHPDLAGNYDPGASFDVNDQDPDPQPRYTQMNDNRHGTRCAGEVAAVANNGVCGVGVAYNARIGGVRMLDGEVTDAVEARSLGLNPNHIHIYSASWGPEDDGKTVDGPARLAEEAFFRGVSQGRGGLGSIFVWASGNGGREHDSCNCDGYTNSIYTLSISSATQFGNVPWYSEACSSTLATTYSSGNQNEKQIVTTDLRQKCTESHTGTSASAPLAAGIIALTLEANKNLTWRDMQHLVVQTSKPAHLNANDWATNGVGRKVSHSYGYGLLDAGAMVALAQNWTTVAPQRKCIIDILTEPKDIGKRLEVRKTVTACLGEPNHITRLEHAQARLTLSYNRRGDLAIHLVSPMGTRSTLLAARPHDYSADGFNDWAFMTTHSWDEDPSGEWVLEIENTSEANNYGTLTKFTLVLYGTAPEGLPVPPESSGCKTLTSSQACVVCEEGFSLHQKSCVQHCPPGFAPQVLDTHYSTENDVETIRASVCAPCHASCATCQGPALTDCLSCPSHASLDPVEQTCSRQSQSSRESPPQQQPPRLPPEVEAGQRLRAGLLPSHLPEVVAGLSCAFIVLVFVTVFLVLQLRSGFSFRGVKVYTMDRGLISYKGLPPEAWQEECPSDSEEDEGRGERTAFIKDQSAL

As to CARNKREDRTAGNASASA [FS-2727], the “furin cleavage Z-score” value is 11.9 (active) (7.5 min), 12.6 (active) (15 min) and 8.05 (active) (30 min).

CARVLRENGKAGNASASA [FS-3119]: the “furin cleavage Z-score” value is, setting by setting: (7.5 min) 0.679 (inactive); (15 min) -0.235 (inactive); (30 min) 0.807 (inactive).

As for CAREKRKNRTAGNASASA [FS-1888], the “furin cleavage Z-score” value was 0.751 (inactive) (7.5 min), 1.62 (15 min) and -0.32 (inactive) (30 min).

Consider CAREKKVTRTAGNASASA [FS-2914], for which the “furin cleavage Z-score” value by setting is: (7.5 min) -1.91 (inactive); (15 min) -0.133 (inactive); (30 min) 0.367 (inactive).

Take CARNKRESGKAGNASASA [FS-1757]: the “furin cleavage Z-score” value by setting is: (7.5 min) 8.44 (active); (15 min) 9.42 (active); (30 min) 7.75 (active).

On to CATAILSSLTAGNASASA [HC1133], for which the “furin cleavage Z-score” value is -0.0959 (inactive) (7.5 min), 1.64 (15 min) and 1.05 (30 min).

Turning to CALDMIAGAHAGNASASA [HC333], the “furin cleavage Z-score” value (7.5 min) is -0.265 (inactive), the “furin cleavage Z-score” value (15 min) is -1.79 (inactive) and the “furin cleavage Z-score” value (30 min) was 0.6 (inactive).

Take CAVVCHSMSYAGNASASA [HC89]: the “furin cleavage Z-score” value is -0.697 (inactive) (7.5 min), -0.997 (inactive) (15 min) and -0.52 (inactive) (30 min).

In the case of CACEVLSDFKAGNASASA [HC1153], the “furin cleavage Z-score” value runs as follows: (7.5 min) -1.16 (inactive); (15 min) -1.03 (inactive); (30 min) 0.3 (inactive).

Turning to CAAASRLARGAGNASASA [FS-211], the “furin cleavage Z-score” value runs as follows: (7.5 min) 0.553 (inactive); (15 min) 1.11; (30 min) 0.636 (inactive).

Consider CADNKRMARNAGNASASA [FS-984], for which the “furin cleavage Z-score” value by setting is: (7.5 min) 5.12 (active); (15 min) 6.32 (active); (30 min) 6.33 (active).

For CANGFRHARNAGNASASA [FS-466], the “furin cleavage Z-score” value (7.5 min) was -0.528 (inactive), the “furin cleavage Z-score” value (15 min) was -0.454 (inactive) and the “furin cleavage Z-score” value (30 min) is -0.259 (inactive).

As to CADTTIMAKNAGNASASA [HC1438], the “furin cleavage Z-score” value was 1.51 (7.5 min), -0.0215 (inactive) (15 min) and 0.93 (inactive) (30 min).

With CAPNSRLARNAGNASASA [FS-475], the “furin cleavage Z-score” value is, setting by setting: (7.5 min) 6.58 (active); (15 min) 6.13 (active); (30 min) 6.41 (active).

CARLGAVQNEAGNASASA [HC974]: the “furin cleavage Z-score” value was -1.44 (inactive) (7.5 min), -1.09 (inactive) (15 min) and -2.56 (inactive) (30 min).

Take CARNKKDVNLAGNASASA [FS-2726]: the “furin cleavage Z-score” value (7.5 min) is 0.881 (inactive), the “furin cleavage Z-score” value (15 min) was 0.588 (inactive) and the “furin cleavage Z-score” value (30 min) was 0.399 (inactive).

Turning to CARVKRSPGLAGNASASA [FS-2387], the “furin cleavage Z-score” value reads like this: (7.5 min) 10.4 (active); (15 min) 10.3 (active); (30 min) 9.1 (active).

In the case of CAQVRNSTGLAGNASASA [HC257], the “furin cleavage Z-score” value runs as follows: (7.5 min) -0.176 (inactive); (15 min) 1.49; (30 min) 0.103 (inactive).

Turning to CARELRQLMEAGNASASA [FS-2916], the “furin cleavage Z-score” value was 0.168 (inactive) (7.5 min), -0.988 (inactive) (15 min) and -1.36 (inactive) (30 min).

For the sequence CARVKRVLMGAGNASASA [FS-2618], the “furin cleavage Z-score” value runs as follows: (7.5 min) -0.934 (inactive); (15 min) -0.615 (inactive); (30 min) -0.629 (inactive).

In the case of CARVKRDLVLAGNASASA [FS-2317], the “furin cleavage Z-score” value is 8.24 (active) (7.5 min), 11 (active) (15 min) and 9.42 (active) (30 min).

In the case of CASKKRSNGLAGNASASA [FS-3136], the “furin cleavage Z-score” value is -1.83 (inactive) (7.5 min), 0.376 (inactive) (15 min) and 2.11 (30 min).

On to CARLYRSLGEAGNASASA [FS-2045], for which the “furin cleavage Z-score” value runs as follows: (7.5 min) 1.86; (15 min) 4.55 (active); (30 min) 4.61 (active).

Consider CARVKRSLGEAGNASASA [FS-1977], for which the “furin cleavage Z-score” value runs as follows: (7.5 min) 10.7 (active); (15 min) 12.6 (active); (30 min) 9.34 (active).

Consider CADIWDWICEAGNASASA [HC1150], for which the “furin cleavage Z-score” value runs as follows: (7.5 min) -0.513 (inactive); (15 min) -0.19 (inactive); (30 min) -1.62 (inactive).

For CAEVVTFTWVAGNASASA [HC146], the “furin cleavage Z-score” value by setting is: (7.5 min) -0.177 (inactive); (15 min) -1.31 (inactive); (30 min) -0.383 (inactive).

For CAYGFQYSPGAGNASASA [HC1466], the “furin cleavage Z-score” value by setting is: (7.5 min) -1.04 (inactive); (15 min) 0.304 (inactive); (30 min) -1.02 (inactive).

For the sequence CAEVPCHRMSAGNASASA [HC2386], the “furin cleavage Z-score” value is 0.401 (inactive) (7.5 min), 1.85 (15 min) and -1.19 (inactive) (30 min).

With CAGRTWAQPGAGNASASA [HC197], the “furin cleavage Z-score” value (7.5 min) was 0.399 (inactive), the “furin cleavage Z-score” value (15 min) is 0.197 (inactive) and the “furin cleavage Z-score” value (30 min) was -2.32 (inactive).

Turning to CATHPCSGSWAGNASASA [HC1855], the “furin cleavage Z-score” value was -0.725 (inactive) (7.5 min), 0.134 (inactive) (15 min) and -0.569 (inactive) (30 min).

As to CARLRRSLGEAGNASASA [FS-1830], the “furin cleavage Z-score” value (7.5 min) was 4.48 (active), the “furin cleavage Z-score” value (15 min) was 6.54 (active) and the “furin cleavage Z-score” value (30 min) was 5.36 (active).

CARIGRAVRPAGNASASA [FS-1720]: the “furin cleavage Z-score” value runs as follows: (7.5 min) 6.17 (active); (15 min) 6.97 (active); (30 min) 7.91 (active).

On to CARTPRAVRPAGNASASA [FS-2241], for which the “furin cleavage Z-score” value (7.5 min) is 4.95 (active), the “furin cleavage Z-score” value (15 min) is 5.05 (active) and the “furin cleavage Z-score” value (30 min) was 7.16 (active).

For the sequence CADSSRSVRPAGNASASA [FS-1518], the “furin cleavage Z-score” value by setting is: (7.5 min) -1.18 (inactive); (15 min) -0.293 (inactive); (30 min) 0.507 (inactive).

For the sequence CAREKKSASWAGNASASA [FS-3244], the “furin cleavage Z-score” value reads like this: (7.5 min) -1.37 (inactive); (15 min) -1 (inactive); (30 min) 0.389 (inactive).

Turning to CANDVVCCSMAGNASASA [HC2121], the “furin cleavage Z-score” value runs as follows: (7.5 min) 0.854 (inactive); (15 min) 0.345 (inactive); (30 min) 0.79 (inactive).

CADIMEECSQAGNASASA [HC1804]: the “furin cleavage Z-score” value was -0.826 (inactive) (7.5 min), -1.93 (inactive) (15 min) and 0.332 (inactive) (30 min).

Consider CAVEECSQHLAGNASASA [HC1670], for which the “furin cleavage Z-score” value (7.5 min) was 0.23 (inactive), the “furin cleavage Z-score” value (15 min) is 0.997 (inactive) and the “furin cleavage Z-score” value (30 min) was -0.342 (inactive).

In the case of CAELVVCCSMAGNASASA [HC2125], the “furin cleavage Z-score” value is -0.0192 (inactive) (7.5 min), -0.743 (inactive) (15 min) and -0.249 (inactive) (30 min).

As to CAVVKRPRRYAGNASASA [FS-314], the “furin cleavage Z-score” value runs as follows: (7.5 min) 9.96 (active); (15 min) 10.8 (active); (30 min) 10 (active).

As for CAVLARMMRPAGNASASA [FS-966], the “furin cleavage Z-score” value reads like this: (7.5 min) -0.155 (inactive); (15 min) 0.612 (inactive); (30 min) -0.556 (inactive).

For CARMIRTNEAAGNASASA [FS-3000], the “furin cleavage Z-score” value is, setting by setting: (7.5 min) 0.282 (inactive); (15 min) 0.0077 (inactive); (30 min) 0.743 (inactive).

Take CAVVCCSMRYAGNASASA [HC2073]: the “furin cleavage Z-score” value is 0.763 (inactive) (7.5 min), 0.207 (inactive) (15 min) and 0.313 (inactive) (30 min).

Take CAVLEDGVNYAGNASASA [HC239]: the “furin cleavage Z-score” value is, setting by setting: (7.5 min) -0.545 (inactive); (15 min) -2.21 (inactive); (30 min) 0.0229 (inactive).

On to CAKRWRRRRYAGNASASA [FS-1350], for which the “furin cleavage Z-score” value by setting is: (7.5 min) 10.3 (active); (15 min) 12 (active); (30 min) 9.1 (active).

In the case of CARMIRRRRYAGNASASA [FS-1652], the “furin cleavage Z-score” value was 10.9 (active) (7.5 min), 13.2 (active) (15 min) and 9.13 (active) (30 min).

As for CAHRSRDGRYAGNASASA [FS-797], the “furin cleavage Z-score” value is, setting by setting: (7.5 min) 0.199 (inactive); (15 min) 1.41; (30 min) 0.834 (inactive).

On to CAVLHRRRRYAGNASASA [FS-891], for which the “furin cleavage Z-score” value is 9.61 (active) (7.5 min), 10.5 (active) (15 min) and 9.16 (active) (30 min).

Consider CAVVKCSMSYAGNASASA [HC2034], for which the “furin cleavage Z-score” value reads like this: (7.5 min) 0.0381 (inactive); (15 min) 0.000409 (inactive); (30 min) 0.298 (inactive).
